Experiment [1] is described as follows: BSK_4H_Eotaxin3: BioMAP Diversity Plus: 4H Assay for Eotaxin 3 Biomarker Activity (AID 2283000).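 Further: CCL26 protein level quantified by ELISA in parallel with SRB cytotoxicity check.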 The following applies: primary human endothelial cells (HUVEC); actives raise or lower the signal. The method in brief: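 HUVEC, 24 h post-dose, ELISA for Eotaxin-3/CCL26. Gain or loss of signal fitted bidirectionally vs DMSO baseline.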
For experiment [2], the target named is human Peroxisome Proliferator-activated Receptor alpha (PPARa), PPARA (gene 5465) (UniProt Q07869). Description: ATG_PPARa_TRANS: Attagene TRANS-FACTORIAL HepG2 Assay for human Peroxisome Proliferator-activated Receptor alpha (PPARa) (AID 2283001; active means hit-call score of the fitted dose curve at least 0.9, where 1 is the maximum). Put shortly: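 Reporter transcripts from GAL4-UAS units in transfected HepG2 were quantified 24 h after dosing. Detection used reverse transcription, PCR, fluorescent primer extension and capillary electrophoresis, with DMSO as baseline.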

The target of experiment [3] is human Peroxisome Proliferator-activated Receptor delta (PPARd), PPARD (gene 5467) (UniProt Q03181). Description: ATG_PPARd_TRANS: Attagene TRANS-FACTORIAL HepG2 Assay for human Peroxisome Proliferator-activated Receptor delta (PPARd) (AID 2283002; active means hit-call score of the fitted dose curve at least 0.9, where 1 is the maximum). The method in brief: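 Transient HepG2 transfection (multiple GAL4-UAS RTUs, chimeric receptor-Gal4); 24 h dosing; total RNA → oligo(dT) RT → PCR → 6-FAM primer extension → HpaI cut → CE. Positive direction vs DMSO.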

Read-out in experiment [4]: Intercellular Adhesion Molecule 1 (ICAM1), ICAM1 (gene 3383)
Description: BSK_3C_ICAM1: BioMAP Diversity Plus: 3C Assay for Intercellular Adhesion Molecule 1 (ICAM1) Biomarker Activity (AID 2283003). The following applies: primary human endothelial cells (HUVEC); actives raise or lower the signal. The method in brief:
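Human vascular endothelial primary cells, 3C conditions, 24 h treatment. ICAM-1 by ELISA.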

Experiment [5] has as its target human Retinoic Acid Receptor beta (RARb), RARB (gene 5915) (UniProt P10826). The experiment is described as follows: ATG_RARb_TRANS: Attagene TRANS-FACTORIAL HepG2 Assay for human Retinoic Acid Receptor beta (AID 2283004; active means hit-call score of the fitted dose curve at least 0.9, where 1 is the maximum). Put shortly: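 HepG2 cells transiently transfected with multiplexed GAL4-UAS reporter units expressing chimeric NR–Gal4 fusions; 24 h compound exposure. Reporter mRNA quantified by RT-PCR, 6-FAM labelling, HpaI digestion and capillary electrophoresis; gain-of-signal fitted against DMSO baseline.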

A short description of experiment [6]: BSK_3C_Proliferation: Cell Proliferation Assessment in the BioMAP Diversity Plus: 3C Assay (AID 2283006).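 On AC50: potency may reflect either rise or fall in cell number versus DMSO.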 The following applies: primary human endothelial cells (HUVEC). Put shortly: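 Proliferation of human vascular endothelial primary cells after 48 h dosing, quantified as SRB-stained protein at 560 nm relative to DMSO.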
Experiment [7] addresses Peroxisome proliferator-activated receptor gamma (Homo sapiens) (UniProt P37231). The experiment is described as follows: ATG_PPARg_TRANS: Attagene TRANS-FACTORIAL HepG2 Assay for human Peroxisome Proliferator-activated Receptor-gamma (PPARg) (AID 2283007; active means hit-call score of the fitted dose curve at least 0.9, where 1 is the maximum). Put shortly: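 Twenty-four hours after chemical dosing of transiently transfected HepG2 cells, isolated RNA was converted to cDNA, reporter sequences amplified and 6-FAM-labelled, then HpaI-digested and analysed by capillary electrophoresis. Signal increase against DMSO was fitted.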

Experiment [8] concerns the target Nuclear receptor subfamily 1 group I member 2 (Homo sapiens) (UniProt O75469). The experiment is described as follows: ATG_PXR_TRANS: Attagene TRANS-FACTORIAL HepG2 Assay for human Pregnane X Receptor (PXR) (AID 2283008; active means hit-call score of the fitted dose curve at least 0.9, where 1 is the maximum). Put shortly:
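HepG2 cells transiently transfected with GAL4-UAS reporter units and PXR-Gal4 chimera, exposed 24 h. Reporter mRNA quantified by RT-PCR, fluorescent labelling, HpaI digestion and capillary electrophoresis; gain of signal vs DMSO.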

In experiment [9] the target is human Retinoic Acid Receptor gamma (RARg), RARG (gene 5916) (UniProt P13631). Description: ATG_RARg_TRANS: Attagene TRANS-FACTORIAL HepG2 Assay for human Retinoic Acid Receptor gamma (RARg) (AID 2283009; active means hit-call score of the fitted dose curve at least 0.9, where 1 is the maximum). Put shortly:
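HepG2, RARg-GAL4 TRANS system, 24 h exposure; reporter mRNA by RT-PCR + CE fluorescence; increase over DMSO.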

The target in experiment [10] is Retinoic acid receptor RXR-alpha (Homo sapiens) (UniProt P19793). The experiment is described as follows: ATG_RXRa_TRANS: Attagene TRANS-FACTORIAL HepG2 Assay for human Retinoid X Receptor alpha (RXRa) (AID 2283012; active means hit-call score of the fitted dose curve at least 0.9, where 1 is the maximum). Put shortly:
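Cells (HepG2) carried transiently transfected GAL4-responsive reporter units. Following a 24 h chemical incubation, reporter mRNA induction was read via RT-PCR fragment analysis; DMSO served as negative control and baseline.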

The target of experiment [11] is human Retinoid X Receptor beta (RXRb), RXRB (gene 6257) (UniProt P28702). Description: ATG_RXRb_TRANS: Attagene TRANS-FACTORIAL HepG2 Assay for human Retinoid X Receptor beta (RXRb) (AID 2283013; active means hit-call score of the fitted dose curve at least 0.9, where 1 is the maximum). Put shortly: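 Multiplexed TRANS reporter assay in HepG2; 24 h dosing; reporter mRNA by RT-PCR/CE fluorescence; gain-of-signal relative to DMSO.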
Read-out in experiment [12]: E-selectin (Homo sapiens) (UniProt P16581)
The experiment is described as follows: BSK_3C_Eselectin: BioMAP Diversity Plus: 3C Assay for Eselectin Biomarker Activity (AID 2283015).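 On outcome: cell surface E-selectin protein quantified by ELISA 24 h after dosing.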 The following applies: primary human endothelial cells (HUVEC); actives raise or lower the signal. The method in brief: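 Primary human umbilical vein endothelial cells (3C system) were dosed with chemical and cell-surface E-selectin measured by ELISA 24 h later. Bidirectional curve fitting used DMSO as negative control and baseline.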

Read-out in experiment [13]: Interleukin-1 alpha (IL1a), IL1A (gene 3552)
Description: BSK_BE3C_IL1a: BioMAP Diversity Plus: BE3C Assay for Interleukin-1 alpha (IL1a) Biomarker Activity (AID 2283016). The conditions noted are these: primary human bronchial epithelial cells; actives raise or lower the signal. Put shortly: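 Cultures of primary human bronchial epithelial cells receive test chemical. After 24 h, IL-1a is quantified by ELISA, while parallel wells are fixed in TCA and SRB-stained for total protein. Changes in either direction are fitted relative to DMSO.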

Read-out in experiment [14]: Monocyte Chemoattractant Protein-1 (MCP1), CCL2 (gene 6347)
Description: BSK_3C_MCP1: BioMAP Diversity Plus: 3C Assay for Monocyte Chemoattractant Protein-1 (MCP1) Biomarker Activity (AID 2283017). The following applies: primary human endothelial cells (HUVEC); actives raise or lower the signal. Put shortly:
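Primary human umbilical vein endothelial cells (3C system) were exposed to test chemical for 24 h, after which MCP-1 was quantified by ELISA. Activity was fitted bidirectionally against DMSO as negative control and baseline.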

Read-out in experiment [15]: Monocyte Chemoattractant Protein-1 (MCP1), CCL2 (gene 6347)
The experiment is described as follows: BSK_4H_MCP1: BioMAP Diversity Plus: 4H Assay for Monocyte Chemoattractant Protein-1 (MCP1) Biomarker Activity (AID 2283018). The conditions noted are these: primary human endothelial cells (HUVEC); actives raise or lower the signal. The method in brief:
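Readout: MCP-1 ELISA on compound-treated HUVEC, sampled 24 h post-dosing. Baseline and negative control DMSO; bidirectional fit. Overt toxicity checked alongside by sulforhodamine B protein staining at time of biomarker measurement.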

Read-out in experiment [16]: Human Leukocyte Antigen - DR isotype (HLADR), HLA-DRA (gene 3122)
Description: BSK_3C_HLADR: BioMAP Diversity Plus: 3C Assay for Human Leukocyte Antigen - DR isotype (HLADR) Biomarker Activity (AID 2283019). The conditions noted are these: primary human endothelial cells (HUVEC); actives raise or lower the signal. Put shortly: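 Primary human umbilical vein endothelial cells (3C system) were dosed with compound and cell-surface HLA-DR was quantified by ELISA at 24 h. Activity was fitted bidirectionally against DMSO as negative control and baseline.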

Read-out in experiment [17]: Interleukin-8 (IL8), CXCL8 (gene 3576)
The experiment is described as follows: BSK_3C_IL8: BioMAP Diversity Plus: 3C Assay for Interleukin-8 (IL8) Biomarker Activity (AID 2283020). The conditions noted are these: primary human endothelial cells (HUVEC); actives raise or lower the signal. Put shortly: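 Human vascular endothelial cells (umbilical vein) in the 3C system; IL-8 level detected by ELISA at 24 h post-dose, with DMSO as baseline.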

In experiment [18] the target is human Thyroid Receptor alpha (THRa1), THRA (gene 7067) (UniProt P10827). Description: ATG_THRa1_TRANS: Attagene TRANS-FACTORIAL HepG2 Assay for human Thyroid Receptor alpha (THRa1) (AID 2283014; active means hit-call score of the fitted dose curve at least 0.9, where 1 is the maximum). Put shortly: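 HepG2 cells transiently transfected with multiplexed GAL4-UAS reporter units for exogenous chimeric THRa1-Gal4; reporter mRNA measured 24 h after dosing by RT-PCR, 6-FAM labelling, HpaI digestion and capillary electrophoresis. Gain-of-signal fitted versus DMSO baseline.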

In experiment [19] the target is human RAR-related Orphan Receptor gamma (RORg), RORC (gene 6097) (UniProt P51449). The experiment is described as follows: ATG_RORg_TRANS: Attagene TRANS-FACTORIAL HepG2 Assay for human RAR-related Orphan Receptor gamma (RORg) (AID 2283011; active means hit-call score of the fitted dose curve at least 0.9, where 1 is the maximum). Put shortly: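 Readout: reporter transcript induction (RT-PCR, fluorescent primer extension, capillary electrophoresis) after 24 h compound exposure of transiently transfected HepG2 cells carrying a RORg-Gal4 chimera and GAL4-UAS reporters; DMSO served as baseline, with increasing signal fitted.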

Experiment [20] concerns the target human RAR-related Orphan Receptor beta (RORb), RORB (gene 6096) (UniProt Q92753). Description: ATG_RORb_TRANS: Attagene TRANS-FACTORIAL HepG2 Assay for human RAR-related Orphan Receptor beta (RORb) (AID 2283010; active means hit-call score of the fitted dose curve at least 0.9, where 1 is the maximum). Put shortly: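 In this TRANS-format test, human HepG2 cells express chimeric NR-Gal4 fusion proteins driving GAL4-UAS reporters. After 24 h dosing, reporter transcripts are measured by fluorescent RT-PCR/capillary electrophoresis, with DMSO as negative control.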

Records with an inconclusive call do not appear. Activity calls are given as the source filed them. How the source made its calls, unless noted: active means hit-call score of the fitted dose curve at least 0.9, where 1 is the maximum; inactive means score below 0.9.

human RAR-related Orphan Receptor gamma (RORg), RORC (gene 6097), sequence (P51449 whole entry, looked up, the tested form may be a part): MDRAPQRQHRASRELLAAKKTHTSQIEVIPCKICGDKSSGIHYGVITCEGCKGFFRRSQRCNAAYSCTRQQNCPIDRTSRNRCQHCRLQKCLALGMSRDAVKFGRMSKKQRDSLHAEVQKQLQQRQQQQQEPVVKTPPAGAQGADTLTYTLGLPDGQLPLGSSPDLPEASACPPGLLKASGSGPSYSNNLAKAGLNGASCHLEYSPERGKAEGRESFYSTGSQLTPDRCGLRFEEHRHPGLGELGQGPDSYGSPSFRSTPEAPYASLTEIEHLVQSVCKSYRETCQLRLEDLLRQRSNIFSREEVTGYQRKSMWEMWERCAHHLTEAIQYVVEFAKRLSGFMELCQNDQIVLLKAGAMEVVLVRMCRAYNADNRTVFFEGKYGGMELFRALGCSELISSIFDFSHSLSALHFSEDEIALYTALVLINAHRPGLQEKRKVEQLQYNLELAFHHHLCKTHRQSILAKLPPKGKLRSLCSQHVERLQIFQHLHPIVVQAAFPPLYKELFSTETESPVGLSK
human Retinoic Acid Receptor gamma (RARg), RARG (gene 5916), sequence (P13631 whole entry, looked up, the tested form may be a part): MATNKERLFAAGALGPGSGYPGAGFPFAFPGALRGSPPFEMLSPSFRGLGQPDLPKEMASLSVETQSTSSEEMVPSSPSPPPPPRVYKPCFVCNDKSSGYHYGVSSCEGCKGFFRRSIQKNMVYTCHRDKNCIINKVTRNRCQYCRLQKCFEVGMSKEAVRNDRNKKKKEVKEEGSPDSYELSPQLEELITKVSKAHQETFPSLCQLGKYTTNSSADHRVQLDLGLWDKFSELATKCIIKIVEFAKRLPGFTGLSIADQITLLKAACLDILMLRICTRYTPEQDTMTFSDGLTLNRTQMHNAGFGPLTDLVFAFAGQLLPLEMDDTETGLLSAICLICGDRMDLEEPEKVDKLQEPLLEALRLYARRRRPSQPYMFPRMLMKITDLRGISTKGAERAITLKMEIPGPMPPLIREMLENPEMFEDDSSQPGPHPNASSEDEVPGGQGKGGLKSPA
human Peroxisome Proliferator-activated Receptor alpha (PPARa), PPARA (gene 5465), sequence (Q07869 whole entry, looked up, the tested form may be a part): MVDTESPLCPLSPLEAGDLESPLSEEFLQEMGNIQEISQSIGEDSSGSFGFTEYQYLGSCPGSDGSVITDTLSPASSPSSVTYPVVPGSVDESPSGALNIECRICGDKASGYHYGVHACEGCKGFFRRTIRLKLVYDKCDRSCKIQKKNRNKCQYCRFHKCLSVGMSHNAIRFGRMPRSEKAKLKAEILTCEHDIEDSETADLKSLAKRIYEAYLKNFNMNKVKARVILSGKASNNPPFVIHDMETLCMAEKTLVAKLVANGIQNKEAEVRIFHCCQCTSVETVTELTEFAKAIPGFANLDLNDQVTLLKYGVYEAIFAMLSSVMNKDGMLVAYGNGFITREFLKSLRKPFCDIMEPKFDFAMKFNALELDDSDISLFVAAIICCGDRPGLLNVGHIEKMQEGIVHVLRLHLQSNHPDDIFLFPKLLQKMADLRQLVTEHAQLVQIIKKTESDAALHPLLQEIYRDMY
Nuclear receptor subfamily 1 group I member 2 (Homo sapiens), sequence (O75469 whole entry, looked up, the tested form may be a part): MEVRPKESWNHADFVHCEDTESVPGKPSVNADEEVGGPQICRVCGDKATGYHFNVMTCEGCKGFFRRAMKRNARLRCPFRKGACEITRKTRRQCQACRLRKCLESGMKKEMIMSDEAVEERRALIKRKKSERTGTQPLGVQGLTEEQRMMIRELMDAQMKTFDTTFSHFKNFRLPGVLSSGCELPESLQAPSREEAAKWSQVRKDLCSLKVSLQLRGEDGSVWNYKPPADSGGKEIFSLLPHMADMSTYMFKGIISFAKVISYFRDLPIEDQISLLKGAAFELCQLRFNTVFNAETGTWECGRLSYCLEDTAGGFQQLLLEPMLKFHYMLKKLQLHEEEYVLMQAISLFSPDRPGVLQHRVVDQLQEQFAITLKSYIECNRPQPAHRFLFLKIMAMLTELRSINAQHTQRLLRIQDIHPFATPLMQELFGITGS
Peroxisome proliferator-activated receptor gamma (Homo sapiens), sequence (P37231 whole entry, looked up): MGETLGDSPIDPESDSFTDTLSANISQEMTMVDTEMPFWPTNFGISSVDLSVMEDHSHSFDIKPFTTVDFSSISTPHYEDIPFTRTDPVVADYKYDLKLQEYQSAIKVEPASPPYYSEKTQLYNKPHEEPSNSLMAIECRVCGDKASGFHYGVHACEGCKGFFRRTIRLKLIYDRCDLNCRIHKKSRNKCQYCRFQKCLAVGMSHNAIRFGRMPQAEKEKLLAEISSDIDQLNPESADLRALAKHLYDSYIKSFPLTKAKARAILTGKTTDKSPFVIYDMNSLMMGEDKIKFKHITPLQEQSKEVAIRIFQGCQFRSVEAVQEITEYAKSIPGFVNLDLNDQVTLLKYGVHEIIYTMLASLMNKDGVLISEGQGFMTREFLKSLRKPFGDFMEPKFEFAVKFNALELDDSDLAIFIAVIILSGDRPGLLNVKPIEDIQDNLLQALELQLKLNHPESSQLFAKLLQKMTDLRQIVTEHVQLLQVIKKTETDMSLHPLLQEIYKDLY
human Retinoid X Receptor beta (RXRb), RXRB (gene 6257), sequence (P28702 whole entry, looked up): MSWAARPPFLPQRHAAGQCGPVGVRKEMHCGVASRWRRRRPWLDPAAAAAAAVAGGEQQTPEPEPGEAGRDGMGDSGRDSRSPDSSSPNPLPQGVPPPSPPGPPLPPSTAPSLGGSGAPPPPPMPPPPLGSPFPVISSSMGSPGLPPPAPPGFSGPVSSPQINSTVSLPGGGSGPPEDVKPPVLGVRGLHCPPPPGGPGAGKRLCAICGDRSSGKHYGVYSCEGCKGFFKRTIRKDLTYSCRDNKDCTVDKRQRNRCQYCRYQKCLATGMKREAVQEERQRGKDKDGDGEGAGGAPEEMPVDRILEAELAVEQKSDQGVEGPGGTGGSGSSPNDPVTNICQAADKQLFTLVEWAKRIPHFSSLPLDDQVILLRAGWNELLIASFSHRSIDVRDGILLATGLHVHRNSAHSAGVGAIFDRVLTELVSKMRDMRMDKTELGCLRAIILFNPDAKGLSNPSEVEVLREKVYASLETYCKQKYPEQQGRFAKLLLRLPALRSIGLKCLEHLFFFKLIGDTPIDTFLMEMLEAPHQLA
human Peroxisome Proliferator-activated Receptor delta (PPARd), PPARD (gene 5467), sequence (Q03181 whole entry, looked up, the tested form may be a part): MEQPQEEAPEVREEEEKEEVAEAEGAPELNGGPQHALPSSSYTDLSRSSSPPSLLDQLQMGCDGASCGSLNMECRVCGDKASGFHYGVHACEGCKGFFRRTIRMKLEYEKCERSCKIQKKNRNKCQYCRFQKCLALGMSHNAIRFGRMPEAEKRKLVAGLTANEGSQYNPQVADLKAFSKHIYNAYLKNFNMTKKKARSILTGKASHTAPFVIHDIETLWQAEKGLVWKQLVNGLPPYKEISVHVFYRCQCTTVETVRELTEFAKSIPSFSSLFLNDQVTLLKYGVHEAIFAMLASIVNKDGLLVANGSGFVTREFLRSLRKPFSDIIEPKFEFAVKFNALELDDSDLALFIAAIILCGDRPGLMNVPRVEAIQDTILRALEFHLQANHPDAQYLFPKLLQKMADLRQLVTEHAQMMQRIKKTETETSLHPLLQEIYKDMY
human Retinoic Acid Receptor beta (RARb), RARB (gene 5915), sequence (P10826 whole entry, looked up, the tested form may be a part): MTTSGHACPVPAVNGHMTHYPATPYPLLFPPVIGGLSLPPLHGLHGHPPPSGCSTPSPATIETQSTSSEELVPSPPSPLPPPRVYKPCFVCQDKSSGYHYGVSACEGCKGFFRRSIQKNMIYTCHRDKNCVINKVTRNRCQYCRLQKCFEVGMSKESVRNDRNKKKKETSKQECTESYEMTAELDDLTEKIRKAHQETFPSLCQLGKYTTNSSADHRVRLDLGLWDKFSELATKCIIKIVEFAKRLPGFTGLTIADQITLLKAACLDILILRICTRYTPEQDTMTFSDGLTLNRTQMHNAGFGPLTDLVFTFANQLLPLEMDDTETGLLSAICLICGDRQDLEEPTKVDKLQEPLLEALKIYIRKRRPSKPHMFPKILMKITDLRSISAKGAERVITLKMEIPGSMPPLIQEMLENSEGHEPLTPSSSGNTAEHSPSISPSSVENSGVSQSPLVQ
E-selectin (Homo sapiens), sequence (P16581 whole entry, looked up): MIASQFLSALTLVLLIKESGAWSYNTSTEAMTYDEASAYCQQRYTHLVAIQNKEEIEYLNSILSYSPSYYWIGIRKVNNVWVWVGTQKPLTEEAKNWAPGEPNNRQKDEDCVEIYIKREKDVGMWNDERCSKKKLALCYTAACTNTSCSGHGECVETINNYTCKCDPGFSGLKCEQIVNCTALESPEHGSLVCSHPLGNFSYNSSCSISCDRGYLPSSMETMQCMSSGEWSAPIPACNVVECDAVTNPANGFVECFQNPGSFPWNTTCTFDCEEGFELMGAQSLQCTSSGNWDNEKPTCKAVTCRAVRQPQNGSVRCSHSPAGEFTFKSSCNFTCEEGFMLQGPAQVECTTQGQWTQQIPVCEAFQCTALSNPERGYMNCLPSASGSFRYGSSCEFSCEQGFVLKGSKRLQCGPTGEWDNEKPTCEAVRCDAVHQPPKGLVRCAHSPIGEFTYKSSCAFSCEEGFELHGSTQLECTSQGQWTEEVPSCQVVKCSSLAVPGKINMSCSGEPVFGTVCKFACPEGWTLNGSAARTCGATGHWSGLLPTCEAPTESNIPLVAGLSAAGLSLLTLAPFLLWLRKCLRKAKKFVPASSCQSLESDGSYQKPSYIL
human Thyroid Receptor alpha (THRa1), THRA (gene 7067), sequence (P10827 whole entry, looked up, the tested form may be a part): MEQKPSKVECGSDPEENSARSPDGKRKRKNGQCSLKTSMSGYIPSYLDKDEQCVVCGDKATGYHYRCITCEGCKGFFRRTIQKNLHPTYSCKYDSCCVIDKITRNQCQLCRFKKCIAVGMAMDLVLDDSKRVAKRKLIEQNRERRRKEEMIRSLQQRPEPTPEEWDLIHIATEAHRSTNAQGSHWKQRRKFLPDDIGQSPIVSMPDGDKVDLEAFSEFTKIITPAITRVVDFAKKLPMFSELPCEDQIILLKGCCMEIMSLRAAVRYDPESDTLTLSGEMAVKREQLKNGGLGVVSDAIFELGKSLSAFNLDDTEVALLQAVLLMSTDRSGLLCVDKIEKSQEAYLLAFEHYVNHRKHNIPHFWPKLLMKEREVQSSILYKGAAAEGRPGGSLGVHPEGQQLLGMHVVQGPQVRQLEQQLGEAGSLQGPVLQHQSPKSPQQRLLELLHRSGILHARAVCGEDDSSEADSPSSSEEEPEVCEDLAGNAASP

Take `C#CCC1=C(C)C(OC(=O)C2C(C=C(C)C)C2(C)C)CC1=O` (stereo not given): the outcome in [1], in experiment [2], in [3], in [4], in experiment [5] and in [9] was inactive. Besides, the call in experiment [10], in experiment [11] and in experiment [13] was inactive. Also, the AC50 was 28.8 µM (active) in [6]; 28 µM (active) in experiment [7]; 3.12 µM (active) in [8]; 36 µM (active) in experiment [12]; 32.2 µM (active) in [14]; 20.6 µM (active) in experiment [15]. Moreover, the figures for the AC50 in experiment [16] and in experiment [17] were 20 µM (active) and 30.7 µM (active), respectively.
On to `COc1ccc(C(=CC(=O)N2CCOCC2)c2ccc(Cl)cc2)cc1OC`, for which the outcome in [1], in experiment [2], in experiment [3], in experiment [4], in [6] and in experiment [7] was inactive. The result in experiment [8], in [10], in [11], in experiment [18], in [13] and in experiment [15] was inactive. The result in experiment [17] was inactive. Besides, the AC50 in experiment [12] is 10.2 µM (active); in [14] it was 6.59 µM (active); in [16], 13.9 µM (active).
`CCC(=O)Nc1ccc(Cl)c(Cl)c1`: the outcome in experiment [1], in experiment [2], in [4], in [5], in [6] and in [7] was inactive. Besides, the result in experiment [8], in [19], in [10], in experiment [11], in [12] and in experiment [13] was inactive. In addition, the result in [14], in experiment [15] and in experiment [17] was inactive. In addition, the AC50 in [16] was 6.03 µM (active).
Consider `CCCCOC(=O)c1ccccc1C(=O)O`, for which the result in experiment [1], in [2], in [3], in experiment [4], in [6] and in experiment [7] was inactive. In addition, the result in [20], in [19], in experiment [10], in experiment [11], in [18] and in experiment [12] was inactive. Moreover, the outcome in experiment [13], in [14], in [15], in [16] and in experiment [17] was inactive.
Regarding `O=C(O)c1cc(Oc2ccc(C(F)(F)F)cc2Cl)ccc1[N+](=O)[O-]`, the result in experiment [1], in experiment [2], in experiment [4], in [5], in experiment [6] and in [8] was inactive. In addition, the call in [9], in experiment [19], in experiment [10], in experiment [11], in [18] and in experiment [12] was inactive. Further, the outcome in experiment [13], in experiment [14], in experiment [15], in [16] and in experiment [17] was inactive. Besides, the AC50 in experiment [7] is 37.1 µM (active).
With `CN(C)C(=O)Nc1cccc(C(F)(F)F)c1`, the outcome in experiment [1], in experiment [2], in experiment [4], in [5], in experiment [6] and in [7] was inactive. The outcome in [8], in [10], in experiment [12], in experiment [13], in experiment [14] and in experiment [15] was inactive. The outcome in experiment [16] and in [17] was inactive.
Consider `CCCCSP(=O)(SCCCC)SCCCC`, for which the outcome in experiment [1], in [2], in experiment [3], in experiment [4], in experiment [5] and in experiment [8] was inactive. Also, the call in [9], in experiment [10], in [11] and in experiment [13] was inactive. The AC50 in experiment [6] was 29.5 µM (active); in [7], 30.5 µM (active); in experiment [12], 28.1 µM (active); in experiment [14], 26 µM (active); in experiment [15], 16.7 µM (active); in [16], 27.7 µM (active). The AC50 in [17] is 31.9 µM (active).

Values taken from PubChem BioAssay (EPA / NIEHS).
